# Screening results (PubChem BioAssay)
# DT40 TDP1 no CPT: qHTS for Inhibitors of human tyrosyl-DNA phosphodiesterase 1 (TDP1): qHTS in cells in absence of CPT | DT40 Tdp1-/- hTDP1 cells, no CPT, ATP luminescence, 48 h | Potency, µM (titrated, usually from 46.2 µM), without a hit: top-dose activity change, negative = growth inhibition, hits mostly inhibitors | actives 15% (n = 420,000) | AID 686978, 2013; note: nearly all actives have a fitted effect of over 55% in size
#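 No-CPT arm: Tdp1-/-;hTDP1 DT40 cells (400/well) plus compounds, incubated ≥48 hr at 37 °C. Readout CellTiter-Glo luminescence.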
# DT40 TDP1 CPT: DT40-hTDP1 cell growth loss with CPT. Potency, µM (doses to about 46.2 µM), for the others: at the top dose activity change, negative = growth inhibition, hits mostly inhibitors. actives 12% (n = 420,000). chicken DT40 Tdp1-/-;hTDP1 cells + 20 nM CPT, ATP luminescence, 48 h; note: nearly all actives have a fitted effect of over 55% in size
#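 Chicken DT40 Tdp1-/- cells stably complemented with human TDP1 were seeded at 400 cells/well in medium containing 20 nM camptothecin, exposed to pin-transferred compounds, and grown at 37 °C for at least 48 hr. Viability was read as ATP luminescence.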
# VDR inhibitor: vitamin D3 receptor (human) inhibition; VDR-SRC2-3 peptide fluorescence polarization, 2 h; Potency, µM, for inactives: max response, negative = inhibition, usual class: inhibitors; P11473; actives 0.93% (n = 400,000); AID 504847
#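 Signal is fluorescence polarization, reporting how far test compounds block the interaction of VDR with the SRC2-3 coregulator peptide after a 2 h room-temperature incubation.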
# PLK1 PBD inh: inhibitors of human PLK1 polo-box domain binding | Potency, µM, without a hit: max response, negative = inhibition, actives largely listed as inhibitors | Plk1 PBD binding of FITC phosphopeptide, fluorescence polarization | P53350 | actives 2.8% (n = 360,000) | AID 720504; note: series mostly up to about 57 µM; nearly all actives have a fitted effect of over 65% in size
# GCN5L2 inh: inhibitors of human GCN5L2 histone acetyltransferase. GCN5L2 HAT assay, ThioGlo1 CoA-SH fluorescence. Q92830. AID 504327. actives 0.21% (n = 390,000). Potency, µM (top dose mostly 58.9 µM), without a hit: at the highest dose activity change, negative = inhibition, most hits filed as inhibitors
# Target sequence (Q92830 whole entry, looked up): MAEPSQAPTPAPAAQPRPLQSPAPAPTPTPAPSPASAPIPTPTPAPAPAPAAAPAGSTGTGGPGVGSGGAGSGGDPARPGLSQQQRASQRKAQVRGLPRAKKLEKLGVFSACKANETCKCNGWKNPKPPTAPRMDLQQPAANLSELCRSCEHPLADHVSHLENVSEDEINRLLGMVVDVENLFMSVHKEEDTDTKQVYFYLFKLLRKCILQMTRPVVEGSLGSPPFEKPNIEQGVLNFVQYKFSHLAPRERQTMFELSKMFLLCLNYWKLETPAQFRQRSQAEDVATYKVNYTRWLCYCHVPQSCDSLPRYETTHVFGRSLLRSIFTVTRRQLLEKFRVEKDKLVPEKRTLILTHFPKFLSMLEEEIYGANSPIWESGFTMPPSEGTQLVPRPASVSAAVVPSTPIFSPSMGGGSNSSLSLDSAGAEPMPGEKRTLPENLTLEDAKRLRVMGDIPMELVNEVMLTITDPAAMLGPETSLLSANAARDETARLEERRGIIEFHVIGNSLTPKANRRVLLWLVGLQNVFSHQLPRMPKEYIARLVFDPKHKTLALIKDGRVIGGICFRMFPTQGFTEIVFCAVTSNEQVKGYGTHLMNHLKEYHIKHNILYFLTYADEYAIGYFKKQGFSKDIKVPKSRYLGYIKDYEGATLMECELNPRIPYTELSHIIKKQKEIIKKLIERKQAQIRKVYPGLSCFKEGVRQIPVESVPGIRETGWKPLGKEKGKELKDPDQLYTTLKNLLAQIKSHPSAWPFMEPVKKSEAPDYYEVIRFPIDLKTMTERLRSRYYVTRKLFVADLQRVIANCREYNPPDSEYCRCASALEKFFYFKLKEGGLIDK
#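 Compounds, pin-transferred from DMSO stocks, meet 20nM GCN5L2 for 15 min before the reaction begins with H3(1-25) peptide (75uM) and acetyl-CoA (70uM). Thiol-reactive ThioGlo1 reports CoA release over 20 min at room temperature.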
# TDP1 inh: inhibitors of human tyrosyl-DNA phosphodiesterase TDP1; actives 0.28% (n = 350,000); Q9NUW8; recombinant TDP1, AlphaScreen DNA substrate cleavage; Potency, µM (series often up to 130 µM), for inactives: at the highest dose activity change, negative = inhibition, usual class: inhibitors; AID 485290; note: nearly all actives have a fitted effect of over 40% in size
#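 Tdp1 1 nM final; 15 min RT w/ cpd; substrate 15 nM, 5 min; beads 10 ug/ml, 10 min; AlphaScreen read. Neg ctrl: no enzyme.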
# An asterisk follows results filed as active; u = inconclusive; x = not tested or not shown; ! = not confirmed by another sample; [ ] = dose if it differs, or a comment. The list is not random: actives were taken first. Their share in the collection is about 18%. Calls come from the whole dose curve; as a rule, active = well fitted curve in the direction sought with a large enough effect; inconclusive = small, poorly fitted or top-dose-only effect, or another doubt; inactive = no such curve, though single readings can be large; an effect the other way counts as inactive or inconclusive. % is set by controls: 0 for no effect and ±100 for the full control effect; potency is the fitted concentration of half-maximal effect.
SMILES,DT40 TDP1 no CPT,DT40 TDP1 CPT,VDR inhibitor,PLK1 PBD inh,GCN5L2 inh,TDP1 inh
CCC(c1nnnn1C(C)(C)C)N1CCC2(CC1)C(=O)NCN2c1ccccc1 (stereo not given),u,-28%,x,-4%,x,x
CCc1cc(=O)oc2cc(C)cc(OCC(=O)N3CCC(C(=O)O)(c4ccccc4)CC3)c12,-3%,-10%,-5%,2%,u,x
C#C[C@]1(O)CC[C@H]2[C@@H]3CCC4=Cc5nc6nc7ccccc7n6cc5C[C@]4(C)[C@H]3CC[C@@]21C,12µM*,u,u,u,-30%,x
COc1ccc(N2C(=O)NC(=O)/C(=C/c3cccc(OC(=O)c4cccs4)c3)C2=O)cc1Cl,1%,0%,u,19µM*,u,-5%
C=CCN1CC[C@]23c4c5ccc(O)c4OC2C(O)C=CC3[C@H]1C5 (stereo not given in full),-16%,-1%,-7%,-5%,-2%,2%
COC(=O)CSc1n[nH]c(=S)s1,-2%,-26%,-2%,19µM*,-5%,5%
O=C1NC(=O)N(c2ccc3c(c2)OCO3)C(=O)/C1=C/c1ccsc1,-23%,-29%,u,7.5µM*,4%,1%
O=C(O)CNCP(=O)(O)O,3%,-4%,x,x,x,12%[56.1 µM]
COC(=O)CCCc1[se]c2ccccc2c1I,x,x,0%,x,6%,1%
N#Cc1cccc(NC(=O)N2CC3(CCN(C(=O)Oc4ccccc4)CC3)C2)c1,u,-4%,-5%,x,5%,x
CO[C@H]1C[C@H](O[C@H]2[C@H](C)O[C@@H](O[C@@H]3/C(C)=C/C[C@@H]4C[C@@H](C[C@]5(C=C[C@H](C)[C@@H](C6CCCCC6)O5)O4)OC(=O)[C@@H]4C=C(C)[C@@H](O)[C@H]5OC/C(=C\C=C\[C@@H]3C)[C@]54O)C[C@@H]2OC)O[C@@H](C)[C@@H]1O,4.7µM*,2.7µM*,x,x,x,x
COC(=O)C1=C(c2cc3ccccc3s2)C[C@@H]2CC[C@H]1N2C(=O)NCc1ccc(F)cc1,x,u,-3%,-5%,x,x
CCOc1ccc(Nc2c(S(=O)(=O)c3ccc(C)cc3)cnc3ccccc23)cc1,u,16µM*,-8%,x,-16%,4%
C=CC[N+]1(C)CCC23c4c5ccc(O)c4O[C@H]2C(=O)CC[C@@]3(O)C1C5 (stereo not given in full),x,x,4%,x,2%,1%
O[C@@H]1[C@H](O)[C@H]2[C@@H](O)CCN2C[C@@H]1O,-2%,11%,26%,x,-7%,-10%[56.1 µM]
C[C@]12C=CC(=O)C=C1CC[C@@H]1C2=CC[C@]2(C)[C@@H](C(=O)CN3CCN(c4cc(N5CCCC5)nc(N5CCCC5)n4)CC3)CC[C@@H]12,13µM*,18µM*,2.8µM*,-17%,-12%,x
CN1CCN(c2ccc(/C=C3\C(=O)NC(=S)N(c4cccc(Br)c4)C3=O)o2)CC1,16µM*,16µM*,u,105%,-1%,-3%
CC(=O)c1c(O)c(C)c(O)c2c1OC1=Cc3c(c(C)nn3-c3ccccc3)C(=O)C12C (stereo not given),16µM*,23µM*,x,3%,x,x
CC/C=C\C/C=C\C/C=C\C/C=C\C/C=C\CCCC(=O)NC(C)C(=O)O (stereo not given),x,x,u,x,x,4%
CS(=O)(=O)c1ccc(C(=O)C2C(=O)CCCC2=O)c([N+](=O)[O-])c1,u,-30%[92.5 µM],x,x,x,x
Cc1sc2ncnc(SCC(=O)Nc3ccc(S(=O)(=O)N4CCOCC4)cc3)c2c1C,29µM*,23µM*,14%,-8%,-5%,0%
O=C(CNC(=O)c1ccco1)OCN1C(=O)c2ccccc2C1=O,u,u,12%,-10%,3%,0%
CN(C)c1ccc(/C=C2\CCCN=C2c2cccnc2)cc1,x,x,x,x,x,12%
S=C1Nc2ccccc2Sc2ccccc21,-11%,11%,-15%,27µM*,-7%,1%
Cc1ccc(N2C(=O)NC(=O)/C(=C\c3cc(C)n(-c4ccc(C(=O)O)cc4)c3C)C2=O)cc1,22%,4%,-3%,u,0%,x
SMILES,DT40 TDP1 no CPT,DT40 TDP1 CPT,VDR inhibitor,PLK1 PBD inh,GCN5L2 inh,TDP1 inh
Cc1ccccc1OCC(=O)N1CCN(CCc2ccccn2)CC1,-2%,3%,-4%,x,-8%,7%
CC1(C)CC(=O)C(C2(O)C(=O)NC(=O)NC2=O)=C(O)C1,-3%,-13%,45µM*,-10%,0%,-7%
CCN(CC)c1ccc(CN2CC=C(c3ccc(F)cc3)CC2)cc1,18µM*,18µM*,5%,-3%,-10%,10%
CCOP(=O)(CN(CC)CCNP(=O)(OCC)OCC)OCC,-9%,-4%,6%,1%,-3%,5%
Cc1cccc(-n2c(O)c(C=NCCCN3CCOCC3)c(=O)[nH]c2=O)c1C,0%,4%,13%,-3%,1%,6%
O=C(CSCc1ccccc1)Nc1ccc2c(c1)OCO2,-15%,-23%,-27%,u,1%,5%
C=C(C)[C@@H]1CC[C@]2(C(=O)O)CC[C@]3(C)[C@H](CC[C@@H]4[C@@]5(C)CC[C@H](O)C(C)(C)[C@@H]5CC[C@]43C)[C@@H]12,3.7µM*,5.8µM*,14%,-2%,24%,-2%
COC(=O)C1=C(c2cc3ccccc3o2)C[C@@H]2CC[C@H]1N2C(=O)NC(C)C,16µM*,23µM*,-13%,-12%,x,x
C[N+]1([O-])[C@@H]2CC[C@H]1CC(OC(=O)C(CO)c1ccccc1)C2 (stereo not given in full),-29%[21.1 µM],-3%[21.1 µM],x,x,x,x
CCCCC/C=C\C/C=C\C/C=C\C/C=C\CCCC(=O)NCc1ccoc1,x,x,22µM*,x,14µM*,u
Cc1cccc(NC(=O)c2ncn3c2C(=O)NC[C@@H]3C)c1,u,-4%,x,0%,x,x
CC1CCC/C=C/C2CC(O)CC2C(O)/C=C/C(=O)O1 (stereo not given),0.37µM*,0.29µM*,-7%,6%,-4%,8%
COC(=O)Nc1nc2ccccc2[nH]1,5.8µM*,6.5µM*,-25%,-1%,x,14%
CC(C)CC(N)C1(c2ccc(Cl)cc2)CCC1 (stereo not given),x,x,x,x,x,4%
O=[N+]([O-])c1cccc(CN2CCN(Cc3ccc(Cl)cc3)CC2)c1,16µM*,u,1%,-16%,-13%,-3%
O=[N+]([O-])c1ccccc1O,x,x,x,x,x,9%
CC(C)c1ccc(NC(=O)Nc2nc(C(N)CCc3ccccc3)cs2)cc1 (stereo not given),4.6µM*,5.8µM*,x,5%,x,x
O=[N+]([O-])c1ccccc1-c1ccccc1,x,x,x,x,x,17%
